We go through eight compounds from PubChem BioAssay (NCI).

Common to all, as to experiment: NCI-60 one-dose screen, 48 h (100 = growth as untreated, 0 = no growth, -100 = all killed)
One experiment concerns HCT-15 colon. Particulars: 10 µM unless noted.
In a further experiment the test system is HT29 colon. Conditions: 10 µM unless noted.
The next experiment deals with SNB-75 CNS. Particulars: 10 µM unless noted.
The subject of another experiment is SNB-19 CNS. Conditions: 10 µM unless noted.
In the next experiment the test system is U251 CNS. Particulars: 10 µM unless noted.
The next experiment deals with PC-3 prostate. Particulars: 10 µM unless noted.
For another experiment, the system named is SK-MEL-5 melanoma. Particulars: 10 µM unless noted.
The subject of a further experiment is UACC-62 melanoma. Conditions: 10 µM unless noted.
The next experiment relates to LOX IMVI melanoma. Particulars: 10 µM unless noted.
In a further experiment the test system is SK-MEL-28 melanoma. Particulars: 10 µM unless noted.
For the next experiment, the system named is SK-MEL-2 melanoma. Conditions: 10 µM unless noted.
Another experiment concerns EKVX NSCLC. Conditions: 10 µM unless noted.
For a further experiment, the system named is SN12C renal. Conditions: 10 µM unless noted.
The next experiment has as its system UO-31 renal. Particulars: 10 µM unless noted.
In another experiment the test system is CAKI-1 renal. Particulars: 10 µM.
Another experiment has as its system CCRF-CEM leukemia. Particulars: 10 µM unless noted.
The next experiment concerns MOLT-4 leukemia. Conditions: 10 µM unless noted.
In the next experiment the test system is ACHN renal. Particulars: 10 µM unless noted.
For a further experiment, the system named is TK-10 renal. Particulars: 10 µM unless noted.
The subject of a further experiment is A498 renal. Conditions: 10 µM unless noted.

Compounds without any hit were thinned out: in the full panel of roughly 83,000, 20% have a hit.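 Growth was measured after 48 h exposure to one concentration of compound in 96-well plates. Values under 10 count as active.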 Unmarked numbers belong to inactive results. Activity calls are given as the source filed them.

In the case of `CCCCCCNC(=O)Oc1ccc(/C(=C(\C)c2ccc(OC)cc2)c2ccc(OCCN(C)C)cc2)cc1`, the growth in the experiment with HCT-15 colon was 30.8%; with HT29 colon, 15.8%; with SNB-75 CNS it was 77.2%; with SNB-19 CNS, 74.9%; with U251 CNS, 58.8%; with PC-3 prostate, 66.2%. The growth was 69.9% with SK-MEL-5 melanoma; 89.4% in the experiment with UACC-62 melanoma; -48.5% (active) in the experiment with LOX IMVI melanoma; 76.2% in the experiment with SK-MEL-28 melanoma; 99.8% with SK-MEL-2 melanoma; 75% in the experiment with EKVX NSCLC. Besides, the growth with SN12C renal is 78.8%; in the experiment on UO-31 renal, 52.1%; with CAKI-1 renal, 82.9%; in the experiment on CCRF-CEM leukemia it was 67.3%; with MOLT-4 leukemia, 44.5%.
Take `C#CCOc1ccc(C(Nc2ccc(Cl)cc2)c2nnnn2C2CCCCC2)cc1` (stereo not given): the growth in the experiment with HCT-15 colon was 80%; in the experiment with HT29 colon, 92%; in the experiment on SNB-75 CNS, 87.4%; in the experiment on SNB-19 CNS, 89.5%; with U251 CNS, 86.9%; in the experiment with PC-3 prostate it was 75.2%. The growth is 92.3% in the experiment on SK-MEL-5 melanoma; 72.4% with UACC-62 melanoma; 81.4% with LOX IMVI melanoma; 102% in the experiment on SK-MEL-28 melanoma; 91.4% in the experiment on SK-MEL-2 melanoma; 53.9% with EKVX NSCLC. Further, the growth in the experiment on SN12C renal was 85.9%; in the experiment with UO-31 renal it was 64.9%; with ACHN renal, 96.2%; in the experiment on CAKI-1 renal, 50.3%; in the experiment on CCRF-CEM leukemia it was 91%; with MOLT-4 leukemia it was 72.5%.
Consider `C#C[C@]1(O)CC[C@H]2[C@@H]3CC=C4c5sc(Nc6cc(OC)ccc6OC)nc5CC[C@]4(C)[C@H]3CC[C@@]21C`, for which the growth was 10.3% in the experiment on HCT-15 colon; 21.1% with HT29 colon; 2.31% (active) in the experiment on SNB-75 CNS; 38.3% in the experiment on SNB-19 CNS; 26.1% in the experiment on U251 CNS; 18.9% with PC-3 prostate. Further, the growth in the experiment with SK-MEL-5 melanoma is 6.5% (active); in the experiment with UACC-62 melanoma, -14% (active); in the experiment on LOX IMVI melanoma it was 5.19% (active); with SK-MEL-28 melanoma, -46.6% (active); in the experiment on SK-MEL-2 melanoma, 31.8%; in the experiment with EKVX NSCLC, 42.9%. Further, the growth in the experiment on SN12C renal is 49%; with UO-31 renal, 12.8%; in the experiment on TK-10 renal, 84.7%; in the experiment with CAKI-1 renal it was 28%; in the experiment with A498 renal, -28.3% (active); with MOLT-4 leukemia, -5.93% (active).
As for `COC(=O)c1c(C(=O)OC)c2n(CC(=O)Nc3cccc4cccnc34)c3ccccc3n2c1C(=O)c1ccc(C)cc1`, the growth is 97.6% with HCT-15 colon; 102% in the experiment with HT29 colon; 101% in the experiment with SNB-75 CNS; 91.1% in the experiment on SNB-19 CNS; 97.7% in the experiment with U251 CNS; 82.5% in the experiment on PC-3 prostate. The growth in the experiment with SK-MEL-5 melanoma is 96.4%; in the experiment with UACC-62 melanoma, 84.6%; with LOX IMVI melanoma, 98.9%; in the experiment with SK-MEL-28 melanoma it was 110%; in the experiment with SK-MEL-2 melanoma, 102%; in the experiment with EKVX NSCLC, 97.4%. Besides, the growth in the experiment on SN12C renal is 92.5%; with UO-31 renal, 75.7%; in the experiment with ACHN renal, 97.6%; with CAKI-1 renal, 104%; with A498 renal, 105%; in the experiment on CCRF-CEM leukemia it was 95.4%. Also, the growth in the experiment on MOLT-4 leukemia was 93.3%.
Regarding `CC(C)=CCc1c2c(c(O)c3c1O[C@]14C(=C[C@@H]5C[C@H]1C(C)(C)O[C@@]4(C/C=C(/C)C(=O)O)C5=O)C3=O)CC(O)C(C)(C)O2` (stereo not given in full), the growth in the experiment with HCT-15 colon is -41.6% (active); in the experiment on HT29 colon, -8.66% (active); with SNB-75 CNS, -25.7% (active); in the experiment on SNB-19 CNS it was 22.6%; in the experiment with U251 CNS, -72.4% (active); in the experiment on PC-3 prostate, 7.46% (active). Moreover, the growth with SK-MEL-5 melanoma is -96.6% (active); with UACC-62 melanoma, -26.1% (active); in the experiment with LOX IMVI melanoma, -95.4% (active); in the experiment on SK-MEL-28 melanoma it was -13.7% (active); in the experiment with SK-MEL-2 melanoma, -71.3% (active); in the experiment on EKVX NSCLC, -32.5% (active). Further, the growth was 12.9% in the experiment on SN12C renal; -57.1% (active) in the experiment with UO-31 renal; -11% (active) with ACHN renal; -75.6% (active) with A498 renal; -7.09% (active) with MOLT-4 leukemia.
With `C#CCOc1ccc(/C=N/Nc2nc(-c3cc(Cl)ccc3Cl)cs2)cc1`, the growth was 81.7% in the experiment with HCT-15 colon; 110% with HT29 colon; 77.3% with SNB-75 CNS; 104% in the experiment with SNB-19 CNS; 98.6% in the experiment on U251 CNS; 87.1% in the experiment on PC-3 prostate. In addition, the growth was 97.8% in the experiment on SK-MEL-5 melanoma; 80.3% with UACC-62 melanoma; 97.7% in the experiment with LOX IMVI melanoma; 110% in the experiment on SK-MEL-28 melanoma; 113% with SK-MEL-2 melanoma; 73.6% in the experiment on EKVX NSCLC. The growth is 88.7% with SN12C renal; 68.5% in the experiment on UO-31 renal; 148% with TK-10 renal; 77.1% in the experiment on CAKI-1 renal; 83.6% in the experiment on A498 renal; 94.7% with CCRF-CEM leukemia. Also, the growth in the experiment with MOLT-4 leukemia was 86.3%.
On to `O=C(C[n+]1ccnc2ccccc21)c1ccc(O)c(O)c1`, for which the growth was 12.8% with HCT-15 colon; 18.3% with HT29 colon; 98.2% in the experiment on SNB-75 CNS; 80.8% with SNB-19 CNS; 63.8% with U251 CNS; 44.7% with PC-3 prostate. For the same compound, the growth in the experiment with SK-MEL-5 melanoma is 81.6%; in the experiment on UACC-62 melanoma, 54.6%; in the experiment with LOX IMVI melanoma it was 8.68% (active); in the experiment on SK-MEL-28 melanoma it was 63.3%; in the experiment with SK-MEL-2 melanoma, 77.7%; in the experiment with EKVX NSCLC it was 94.2%. In addition, the growth is 59.5% with SN12C renal; 40.3% in the experiment on UO-31 renal; 43.1% in the experiment with TK-10 renal; 69.8% in the experiment on CAKI-1 renal; 87.7% in the experiment with A498 renal; 11.6% in the experiment on MOLT-4 leukemia.
For the compound `COc1ccccc1N1CCN(C2=NN=C(c3cccc(Cl)c3)c3ccccc3C2)CC1`, the growth is 15.8% in the experiment with HCT-15 colon; -3.52% (active) in the experiment with HT29 colon; 19.7% in the experiment on SNB-75 CNS; 41.2% in the experiment with SNB-19 CNS; 20.7% in the experiment on U251 CNS; 23.5% in the experiment on PC-3 prostate. Moreover, the growth in the experiment on SK-MEL-5 melanoma is -6.03% (active); with UACC-62 melanoma it was 31.6%; in the experiment with LOX IMVI melanoma, 24.8%; in the experiment on SK-MEL-28 melanoma it was 60.7%; in the experiment with SK-MEL-2 melanoma, 0.738% (active); with EKVX NSCLC, 40.9%. The growth was 21.2% with SN12C renal; 24% with UO-31 renal; 28.5% with ACHN renal; 29.7% with CAKI-1 renal; -16.6% (active) in the experiment on A498 renal; 10.1% in the experiment with CCRF-CEM leukemia. Further, the growth with MOLT-4 leukemia is 17.6%.
